Measurements published in PubChem BioAssay (EPA / NIEHS).
Results filed as inconclusive are left out. Calls of active or inactive are those of the source. How the source made its calls, unless noted: active means hit-call score of the fitted dose curve at least 0.9, where 1 is the maximum; inactive means score below 0.9.

Experiments:
[1] = read-out: E-selectin (Homo sapiens) (UniProt P16581); assay: BSK_3C_Eselectin: BioMAP Diversity Plus: 3C Assay for Eselectin Biomarker Activity (AID 2283015); conditions: primary human endothelial cells (HUVEC); actives raise or lower the signal;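 further: cell surface E-selectin protein quantified by ELISA 24 h after dosing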
Summary of the method: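 Primary human umbilical vein endothelial cells (3C system) were dosed with chemical and cell-surface E-selectin measured by ELISA 24 h later. Bidirectional curve fitting used DMSO as negative control and baseline.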

[2] = read-out: Interleukin-1 alpha (IL1a), IL1A (gene 3552); assay: BSK_BE3C_IL1a: BioMAP Diversity Plus: BE3C Assay for Interleukin-1 alpha (IL1a) Biomarker Activity (AID 2283016); conditions: primary human bronchial epithelial cells; actives raise or lower the signal
Summary of the method: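 Measured in human lung primary bronchial epithelial cells: IL-1a by ELISA at 24 h after dosing, with bidirectional fitting against DMSO.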

[3] = read-out: Monocyte Chemoattractant Protein-1 (MCP1), CCL2 (gene 6347); assay: BSK_3C_MCP1: BioMAP Diversity Plus: 3C Assay for Monocyte Chemoattractant Protein-1 (MCP1) Biomarker Activity (AID 2283017); conditions: primary human endothelial cells (HUVEC); actives raise or lower the signal
Summary of the method: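 Primary human umbilical vein endothelial cells (3C system) were exposed to test chemical for 24 h, after which MCP-1 was quantified by ELISA. Activity was fitted bidirectionally against DMSO as negative control and baseline.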

[4] = read-out: Monocyte Chemoattractant Protein-1 (MCP1), CCL2 (gene 6347); assay: BSK_4H_MCP1: BioMAP Diversity Plus: 4H Assay for Monocyte Chemoattractant Protein-1 (MCP1) Biomarker Activity (AID 2283018); conditions: primary human endothelial cells (HUVEC); actives raise or lower the signal
Summary of the method: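 Primary human umbilical vein endothelium is exposed to chemical for 24 h before MCP-1 is assayed by ELISA. Concentration-response fitted bidirectionally relative to DMSO.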

[5] = read-out: Human Leukocyte Antigen - DR isotype (HLADR), HLA-DRA (gene 3122); assay: BSK_3C_HLADR: BioMAP Diversity Plus: 3C Assay for Human Leukocyte Antigen - DR isotype (HLADR) Biomarker Activity (AID 2283019); conditions: primary human endothelial cells (HUVEC); actives raise or lower the signal
Summary of the method: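 Primary human umbilical vein endothelial cells (3C system) were dosed with compound and cell-surface HLA-DR was quantified by ELISA at 24 h. Activity was fitted bidirectionally against DMSO as negative control and baseline.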

[6] = read-out: Interleukin-8 (IL8), CXCL8 (gene 3576); assay: BSK_3C_IL8: BioMAP Diversity Plus: 3C Assay for Interleukin-8 (IL8) Biomarker Activity (AID 2283020); conditions: primary human endothelial cells (HUVEC); actives raise or lower the signal
Summary of the method: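 Using DMSO-treated wells as the baseline, bidirectional curve fitting was applied to ELISA-measured IL-8 from human umbilical vein endothelial cultures sampled 24 h after compound addition.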

[7] = read-out: Monokine induced gamma interferon (MIG), CXCL9 (gene 4283); assay: BSK_3C_MIG: BioMAP Diversity Plus: 3C Assay for Monokine induced gamma interferon (MIG) Biomarker Activity (AID 2283021); conditions: primary human endothelial cells (HUVEC); actives raise or lower the signal
Summary of the method: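 ELISA-measured MIG in dosed HUVEC 3C cultures at 24 h, analysed by bidirectional fitting with DMSO defining baseline activity.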

[8] = BSK_3C_SRB: Viability Assessment in the BioMAP Diversity Plus: 3C Assay (AID 2283023); conditions: primary human endothelial cells (HUVEC);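 further: fitted both ways against DMSO so a hit may be signal rise or drop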
Summary of the method: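 Primary human umbilical vein endothelial cells in the 3C system were read 24 h after compound dosing. Total protein was stained with 0.1% sulforhodamine B after 10% TCA fixation and read at 560 nm, with bidirectional fitting against DMSO as baseline.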

[9] = read-out: Matrix Metallopeptidase 1 (MMP1), MMP1 (gene 4312); assay: BSK_BE3C_MMP1: BioMAP Diversity Plus: BE3C Assay for Matrix Metallopeptidase 1 (MMP1) Biomarker Activity (AID 2283024); conditions: primary human bronchial epithelial cells; actives raise or lower the signal
Summary of the method: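 In this multiplexed primary-cell system, human bronchial epithelium received chemicals for 24 h before an ELISA for MMP1. Values reflect bidirectional fits normalised to the DMSO baseline.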

[10] = BSK_3C_Vis: BioMAP Diversity Plus: 3C Assay for Morphology Visualization (AID 2283025); conditions: primary human endothelial cells (HUVEC);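 further: fitted both ways so gain or loss versus DMSO counts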
Summary of the method: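 Light-microscopy morphology readout, 24 h exposure, human primary umbilical vein endothelium; analysed relative to DMSO with bidirectional fitting.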

[11] = read-out: Pselectin, SELP (gene 6403); assay: BSK_4H_Pselectin: BioMAP Diversity Plus: 4H Assay for Pselectin Biomarker Activity (AID 2283026); conditions: primary human endothelial cells (HUVEC); actives raise or lower the signal
Summary of the method: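 Bidirectional fits against DMSO gave the endpoint. Cells: primary human umbilical vein endothelium, chemical-treated for 24 h before ELISA detection of P-selectin.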

[12] = BSK_4H_SRB: Viability Assessment in the BioMAP Diversity Plus: 4H Assay (AID 2283027); conditions: primary human endothelial cells (HUVEC);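 further: cells exposed to compound for 24 h before staining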
Summary of the method: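 HUVEC, 24 h post-dose; 10% TCA fix, 0.1% SRB stain, A560 nm. Total protein = overt cytotoxicity, parallel to biomarker read. Bidirectional fit vs DMSO baseline.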

[13] = BSK_BE3C_SRB: Viability Assessment in the BioMAP Diversity Plus: BE3C Assay (AID 2283028); conditions: primary human bronchial epithelial cells;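 on AC50: fitted both ways so AC50 may mark signal gain or loss versus DMSO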
Summary of the method: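 Human primary bronchial epithelial cells were exposed to test chemicals for 24 h. Total protein in parallel cultures was then measured by staining with 0.1% sulforhodamine B after 10% TCA fixation, with absorbance read at 560 nm. Activity was fitted bidirectionally against DMSO.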

[14] = read-out: Thrombomodulin, THBD (gene 7056); assay: BSK_3C_Thrombomodulin: BioMAP Diversity Plus: 3C Assay for Thrombomodulin Biomarker Activity (AID 2283029); conditions: primary human endothelial cells (HUVEC); actives raise or lower the signal
Summary of the method: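 In a multiplexed primary-cell system, human umbilical vein endothelium received chemical and was assayed 24 h later for thrombomodulin by ELISA. Parallel cultures were SRB-stained (0.1% SRB after 10% TCA fixation, read at 560 nm) to flag cytotoxicity.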

[15] = read-out: Urokinase-type plasminogen activator receptor (uPAR), PLAUR (gene 5329); assay: BSK_4H_uPAR: BioMAP Diversity Plus: 4H Assay for Urokinase-type plasminogen activator receptor (uPAR) Biomarker Activity (AID 2283030); conditions: primary human endothelial cells (HUVEC); actives raise or lower the signal
Summary of the method: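 Primary human umbilical vein endothelial cells were exposed to chemical for 24 h before cell-surface uPAR was quantified by ELISA. Activity was fitted bidirectionally against the DMSO negative control baseline.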

[16] = read-out: Vascular endothelial growth factor receptor 2 (Homo sapiens) (UniProt P35968); assay: BSK_4H_VEGFRII: BioMAP Diversity Plus: 4H Assay for Vascular endothelial growth factor receptor 2 (VEGFR2) Biomarker Activity (AID 2283031); conditions: primary human endothelial cells (HUVEC); actives raise or lower the signal
Summary of the method: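 Primary human umbilical vein endothelial cells in the BioMAP 4H system were dosed with test chemical, and 24 h later VEGFRII was measured by ELISA. Activity was fitted bidirectionally against DMSO as negative control and baseline.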

[17] = read-out: Human Leukocyte Antigen - DR isotype (HLADR), HLA-DRA (gene 3122); assay: BSK_BE3C_HLADR: BioMAP Diversity Plus: BE3C Assay for Human Leukocyte Antigen - DR isotype (HLADR) Biomarker Activity (AID 2283032); conditions: primary human bronchial epithelial cells; actives raise or lower the signal
Summary of the method: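 BioMAP BE3C format: human bronchial epithelium, 24 h compound treatment, ELISA detection of HLA-DR, with bidirectional analysis relative to DMSO.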

[18] = target: human Vitamin D Receptor (VDR), VDR (gene 7421) (UniProt P11473); assay: ATG_VDR_TRANS: Attagene TRANS-FACTORIAL HepG2 Assay for human Vitamin D Receptor (VDR) (AID 2283022; active means hit-call score of the fitted dose curve at least 0.9, where 1 is the maximum)
Summary of the method: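 HepG2 cells were transiently transfected with multiple GAL4-UAS reporter units, so signal reflects exogenous chimeric receptor-Gal4 activity. After 24 h compound exposure, reporter mRNA was measured by RT-PCR, fluorescent labelling and capillary electrophoresis, fitted for gain of signal versus DMSO.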

[19] = target: human Thyroid Receptor alpha (THRa1), THRA (gene 7067) (UniProt P10827); assay: ATG_THRa1_TRANS: Attagene TRANS-FACTORIAL HepG2 Assay for human Thyroid Receptor alpha (THRa1) (AID 2283014; active means hit-call score of the fitted dose curve at least 0.9, where 1 is the maximum)
Summary of the method: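 HepG2 cells transiently transfected with multiplexed GAL4-UAS reporter units for exogenous chimeric THRa1-Gal4; reporter mRNA measured 24 h after dosing by RT-PCR, 6-FAM labelling, HpaI digestion and capillary electrophoresis. Gain-of-signal fitted versus DMSO baseline.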

Measured: AC50

Chain of human Vitamin D Receptor (VDR), VDR (gene 7421) (P11473 whole entry, looked up, the tested form may be a part): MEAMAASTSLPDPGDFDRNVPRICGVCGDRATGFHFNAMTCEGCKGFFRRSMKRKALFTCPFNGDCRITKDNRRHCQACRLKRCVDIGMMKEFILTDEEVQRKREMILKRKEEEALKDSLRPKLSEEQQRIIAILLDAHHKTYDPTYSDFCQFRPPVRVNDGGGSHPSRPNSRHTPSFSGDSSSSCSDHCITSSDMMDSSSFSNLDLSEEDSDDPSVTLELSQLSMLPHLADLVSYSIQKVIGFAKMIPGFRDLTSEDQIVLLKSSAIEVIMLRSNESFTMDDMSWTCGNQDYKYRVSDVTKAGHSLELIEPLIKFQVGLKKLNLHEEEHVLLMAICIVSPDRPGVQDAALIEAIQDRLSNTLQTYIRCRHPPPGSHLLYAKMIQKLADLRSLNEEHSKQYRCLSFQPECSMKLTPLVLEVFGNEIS
Chain of E-selectin (Homo sapiens) (P16581 whole entry, looked up): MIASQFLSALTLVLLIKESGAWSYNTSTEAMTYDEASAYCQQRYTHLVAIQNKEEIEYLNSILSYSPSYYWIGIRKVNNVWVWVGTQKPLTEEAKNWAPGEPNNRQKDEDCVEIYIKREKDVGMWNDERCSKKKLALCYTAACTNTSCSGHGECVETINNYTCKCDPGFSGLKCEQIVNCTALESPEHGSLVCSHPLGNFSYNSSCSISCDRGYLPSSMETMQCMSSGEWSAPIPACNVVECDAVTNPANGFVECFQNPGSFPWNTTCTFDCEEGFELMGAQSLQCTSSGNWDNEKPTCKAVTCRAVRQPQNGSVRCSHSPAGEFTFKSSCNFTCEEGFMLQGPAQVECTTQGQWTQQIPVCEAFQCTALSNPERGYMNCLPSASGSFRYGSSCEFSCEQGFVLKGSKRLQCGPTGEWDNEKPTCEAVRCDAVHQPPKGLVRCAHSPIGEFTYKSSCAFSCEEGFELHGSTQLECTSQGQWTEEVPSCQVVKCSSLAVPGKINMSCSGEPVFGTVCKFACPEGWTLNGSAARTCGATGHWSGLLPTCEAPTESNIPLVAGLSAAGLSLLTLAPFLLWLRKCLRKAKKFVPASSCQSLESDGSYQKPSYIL
Chain of human Thyroid Receptor alpha (THRa1), THRA (gene 7067) (P10827 whole entry, looked up, the tested form may be a part): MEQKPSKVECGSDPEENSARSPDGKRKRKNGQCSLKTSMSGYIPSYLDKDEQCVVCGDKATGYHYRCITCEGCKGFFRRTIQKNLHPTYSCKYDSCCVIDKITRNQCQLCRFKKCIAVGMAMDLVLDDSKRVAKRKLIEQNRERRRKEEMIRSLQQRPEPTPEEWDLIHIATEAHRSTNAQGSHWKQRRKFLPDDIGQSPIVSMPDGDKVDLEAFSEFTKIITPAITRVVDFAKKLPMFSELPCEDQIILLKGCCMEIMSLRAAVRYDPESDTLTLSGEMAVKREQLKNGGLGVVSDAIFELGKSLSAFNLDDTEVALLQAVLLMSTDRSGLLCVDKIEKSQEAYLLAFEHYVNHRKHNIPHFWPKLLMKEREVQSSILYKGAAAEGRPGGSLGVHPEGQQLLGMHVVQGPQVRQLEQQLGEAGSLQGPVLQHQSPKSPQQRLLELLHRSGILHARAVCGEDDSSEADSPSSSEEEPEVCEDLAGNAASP

CCOCCOCCO
not listed: [18] | [19]
inactive: all other assays above

CC(=O)CC(c1ccccc1)c1c(O)c2ccccc2oc1=O (stereo unspecified)
not listed: [19]
inactive: all other assays above

OCC(O)CO
not listed: [18] | [19]
inactive: all other assays above

CC(N)=O
not listed: [10] | [16] | [18]
inactive: all other assays above

O=C(N[C@@H](c1ccccc1)[C@@H]1CCCCN1)c1cccc(C(F)(F)F)c1Cl
active: [2] 36 µM | [3] 20 µM | [5] 29.2 µM | [6] 12.7 µM | [8] 20 µM | [9] 31.8 µM | [11] 20 µM | [13] 34.3 µM | [17] 33.2 µM
inactive: [1] | [4] | [7] | [18] | [12] | [14] | [15] | [16]

O=C1OC(c2ccc(O)cc2)(c2ccc(O)cc2)c2ccccc21
active: [2] 34.8 µM | [3] 14.1 µM | [4] 20 µM | [5] 31.1 µM | [8] 28.6 µM | [9] 3.97 µM | [11] 30.2 µM | [15] 14.3 µM | [17] 0.379 µM
inactive: [19] | [1] | [6] | [7] | [13] | [14] | [16]
